About 2,000 (36%) of roughly 5,500 compounds were called active. Not shown: some 18% with an inconclusive outcome. Rule as the data show it: active = normalized growth mostly below about 0.91 (no sharp cut-off); inconclusive = no clear call, values can overlap the other calls; inactive = mostly above about 0.92. This is one part of the list.
Assay: chemical genetic growth profiling, strain panel (AID 1159580);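 also: tested at 20 µM; growth read once vehicle control cultures reached saturation at 30 °C; 1 = growth at the plate median or of vehicle wells; lower values mean less growth of the strain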
Conditions: S. cerevisiae deletion strains, growth OD

Measured: normalized growth

CC(=O)O[C@@H]1CC2C(C)(C)CCC(=O)[C@]2(C)C2CC[C@@]3(C)[C@H](c4ccoc4)OC(=O)C4OC43[C@@]21C (stereo partly specified)
inactive: locus YAL013W, strain DEP1, active compounds read low 1 | locus YAL021C, strain ccr4, active compounds read low 0.98 | locus YAL026C, strain drs2, active compounds read low 1 | locus YAL030W, strain snc1, active compounds read low 1.01 | locus YBL061C, strain skt5, active compounds read low 1.01 | locus YBR009C, strain hhf1, active compounds read low 1 | locus YBR021W, strain FUR4, active compounds read low 0.989 | locus YBR023C, strain chs3, active compounds read low 1 | locus YBR171W, strain sec66, active compounds read low 0.986 | locus YBR229C, strain ROT2, active compounds read low 0.996 | locus YBR231C, strain swc5, active compounds read low 0.993 | locus YBR279W, strain paf1, active compounds read low 1.01 | locus YCL011C, strain gbp2, active compounds read low 0.984 | locus YCL016C, strain dcc1, active compounds read low 1.01 | locus YCL029C, strain bik1, active compounds read low 0.984 | locus YCL061C, strain MRC1, active compounds read low 1.02 | locus YCL069W, strain vba3, active compounds read low 0.99 | locus YCR088W, strain abp1, active compounds read low 0.991 | locus YDL005C, strain med2, active compounds read low 0.994 | locus YDL035C, strain GPR1, active compounds read low 1.03 | locus YDL040C, strain nat1, active compounds read low 0.986 | locus YDL074C, strain BRE1, active compounds read low 0.994 | locus YDL101C, strain DUN1, active compounds read low 0.984 | locus YDL185W, strain tfp1, active compounds read low 0.981 | locus YDL192W, strain arf1, active compounds read low 0.993 | locus YDR001C, strain nth1, active compounds read low 0.998 | locus YDR069C, strain doa4, active compounds read low 1.01 | locus YDR101C, strain arx1, active compounds read low 0.991 | locus YDR137W, strain rgp1, active compounds read low 1.05 | locus YDR159W, strain sac3, active compounds read low 1.02 | locus YDR162C, strain NBP2, active compounds read low 1.02 | locus YDR195W, strain ref2 0.941 | locus YDR297W, strain sur2, active compounds read low 1 | locus YDR318W, strain mcm21, active compounds read low 0.993 | locus YDR334W, strain swr1, active compounds read low 0.986 | locus YDR335W, strain msn5, active compounds read low 0.987 | locus YDR388W, active compounds read low 0.98 | locus YDR392W, strain spt3, active compounds read low 0.991 | locus YDR502C, strain sam2, active compounds read low 0.973 | locus YEL003W, strain gim4, active compounds read low 0.995 | locus YEL037C, strain rad23, active compounds read low 0.984 | locus YEL061C, strain CIN8 (second series), active compounds read low 0.987 | locus YEL061C, strain CIN8, active compounds read low 1.01 | locus YER015W, strain faa2, active compounds read low 1 | locus YER016W, strain bim1, active compounds read low 1 | locus YER110C, active compounds read low 0.978 | locus YER111C, strain swi4, active compounds read low 0.987 | locus YER155C, strain BEM2 (second series), active compounds read low 1.02 | locus YER155C, strain BEM2, active compounds read low 0.988 | locus YER167W, strain BCK2, active compounds read low 1 | locus YFR010W, strain ubp6, active compounds read low 0.979 | locus YGL078C, strain dbp3, active compounds read low 0.994 | locus YGL086W, strain mad1, active compounds read low 0.985 | locus YGL167C, strain pmr1, active compounds read low 1.01 | locus YGL173C, strain kem1, active compounds read low 1.01 | locus YGL227W, strain vid30, active compounds read low 0.994 | locus YGL240W, strain doc1, active compounds read low 0.984 | locus YGL248W, strain PDE1, active compounds read low 0.988 | locus YGL253W, strain hxk2, active compounds read low 0.966 | locus YGR135W, strain pre9, active compounds read low 0.973 | locus YGR229C, strain SMI1, active compounds read low 1.02 | locus YGR252W, strain gcn5, active compounds read low 0.952 | locus YHR013C, strain ard1, active compounds read low 0.994 | locus YHR027C, strain rpn1, active compounds read low 1.01 | locus YHR079C, strain IRE1 (second series), active compounds read low 0.99 | locus YHR094C, strain hxt1, active compounds read low 0.983 | locus YHR129C, strain ARP1, active compounds read low 0.997 | locus YHR142W, strain chs7, active compounds read low 0.991 | locus YHR200W, strain rpn10, active compounds read low 0.975 | locus YIL066C, strain RNR3, active compounds read low 1 | locus YIL073C, strain SPO22, active compounds read low 1 | locus YIL125W, strain kgd1, active compounds read low 0.989 | locus YIR030C, strain dcg1, active compounds read low 0.987 | locus YJL092W, strain hpr5, active compounds read low 0.985 | locus YJL095W, strain BCK1 (second series), active compounds read low 1 | locus YJL095W, strain BCK1, active compounds read low 0.988 | locus YJL115W, strain asf1, active compounds read low 0.994 | locus YJL129C, strain trk1, active compounds read low 0.996 | locus YJL134W, strain LCB3, active compounds read low 0.998 | locus YJL154C, strain vps35, active compounds read low 1 | locus YJL164C, strain tpk1, active compounds read low 1.01 | locus YJL166W, strain qcr8, active compounds read low 1.02 | locus YJL168C, strain set2, active compounds read low 0.988 | locus YJL187C, strain SWE1 (second series), active compounds read low 0.977 | locus YJL187C, strain SWE1, active compounds read low 1 | locus YJR043C, strain POL32, active compounds read low 1.02 | locus YKL009W, strain mrt4, active compounds read low 1.01 | locus YKL068W, active compounds read low 0.992 | locus YKL085W, strain MDH1 (second series), active compounds read low 1 | locus YKL085W, strain MDH1, active compounds read low 1 | locus YKL160W, strain elf1, active compounds read low 1.02 | locus YKL190W, strain CNB1, active compounds read low 1.01 | locus YKR001C, strain vps1, active compounds read low 0.983 | locus YKR026C, strain gcn3, active compounds read low 1 | locus YKR091W, strain srl3, active compounds read low 1 | locus YLL001W, strain dnm1, active compounds read low 1.03 | locus YLL026W, active compounds read low 1.01 | locus YLL041C, strain sdh2, active compounds read low 0.993 | locus YLR027C, strain aat2, active compounds read low 1.01 | locus YLR039C, strain RIC1, active compounds read low 1.06 | locus YLR058C, strain SHM2, active compounds read low 0.992 | locus YLR102C, strain apc9, active compounds read low 0.987 | locus YLR221C, strain rsa3, active compounds read low 1 | locus YLR258W, strain gsy2, active compounds read low 0.996 | locus YLR262C, strain YPT6 (second series), active compounds read low 1.03 | locus YLR262C, strain YPT6, active compounds read low 1.1 | locus YLR268W, strain sec22, active compounds read low 0.994 | locus YLR320W, strain mms22, active compounds read low 1.01 | locus YLR342W, strain FKS1 (second series), active compounds read low 1.05 | locus YLR342W, strain FKS1, active compounds read low 1.01 | locus YLR357W, strain rsc2, active compounds read low 0.97 | locus YLR370C, strain arc18, active compounds read low 0.983 | locus YLR371W, strain rom2, active compounds read low 0.992 | locus YLR384C, strain iki3, active compounds read low 0.997 | locus YLR418C, strain cdc73, active compounds read low 0.956 | locus YML016C, strain PPZ1, active compounds read low 0.999 | locus YML032C, strain rad52, active compounds read low 0.986 | locus YML120C, strain ndi1, active compounds read low 1 | locus YML124C, strain tub3, active compounds read low 0.994 | locus YMR058W, strain fet3, active compounds read low 0.999 | locus YMR078C, strain ctf18, active compounds read low 1 | locus YMR125W, strain sto1, active compounds read low 0.987 | locus YMR129W, active compounds read low 1.01 | locus YMR205C, strain PFK2, active compounds read low 1.04 | locus YMR223W, strain ubp8, active compounds read low 0.996 | locus YMR231W, strain pep5, active compounds read low 0.97 | locus YMR307W, strain GAS1, active compounds read low 1.07 | locus YNL067W, strain RPL9B, active compounds read low 0.987 | locus YNL071W, strain lat1, active compounds read low 0.993 | locus YNL209W, strain ssb2, active compounds read low 1.01 | locus YNL233W, strain BNI4, active compounds read low 1 | locus YNL248C, strain rpa49, active compounds read low 0.996 | locus YNL250W, strain rad50, active compounds read low 0.978 | locus YNL271C, strain bni1, active compounds read low 0.97 | locus YNL298W, strain CLA4, active compounds read low 0.996 | locus YNL307C, strain MCK1, active compounds read low 0.986 | locus YNL322C, strain KRE1 (second series), active compounds read low 0.99 | locus YNR049C, strain mso1, active compounds read low 1 | locus YNR052C, strain pop2, active compounds read low 0.966 | locus YOL006C, strain TOP1, active compounds read low 1.05 | locus YOL012C, strain htz1 0.864 | locus YOL147C, strain pex11, active compounds read low 0.982 | locus YOR001W, strain rrp6, active compounds read low 0.973 | locus YOR061W, strain CKA2, active compounds read low 0.998 | locus YOR069W, strain VPS5, active compounds read low 0.99 | locus YOR070C, strain gyp1, active compounds read low 1 | locus YOR080W, strain dia2, active compounds read low 1 | locus YOR083W, strain WHI5, active compounds read low 1.02 | locus YOR106W, strain vam3, active compounds read low 1.01 | locus YOR136W, strain idh2, active compounds read low 0.993 | locus YOR144C, strain elg1, active compounds read low 0.988 | locus YOR184W, strain ser1, active compounds read low 1.02 | locus YOR265W, strain rbl2, active compounds read low 0.996 | locus YOR270C, strain vph1, active compounds read low 1.02 | locus YOR290C, strain snf2, active compounds read low 0.981 | locus YOR316C, strain cot1, active compounds read low 0.984 | locus YPL051W, strain arl3, active compounds read low 1.02 | locus YPL055C, strain LGE1, active compounds read low 1.02 | locus YPL078C, strain atp4, active compounds read low 1.02 | locus YPL106C, strain sse1, active compounds read low 0.996 | locus YPL240C, strain hsp82, active compounds read low 0.999 | locus YPR119W, strain clb2, active compounds read low 0.981 | locus YPR141C, strain kar3, active compounds read low 0.996 | locus YPR163C, strain tif3, active compounds read low 0.975 | locus YPR167C, strain met16, active compounds read low 0.985 | strain wtn01, active compounds read low 1

— PubChem BioAssay AID1159580 (chemical genetic matrix, 2015)
